Source: PubChem BioAssay (EPA / NIEHS)
Several values for one entry are separate records, joined by “and”; a condition that tells them apart may be missing. Equal entries are not always repeated. Results filed as inconclusive are left out. Where a structure was tested more than once in an assay, its records may differ in their call. Activity calls are given as the source filed them. Rule for the calls: active = hit-call score of the fitted dose curve at least 0.9, where 1 is the maximum; inconclusive = response in the unintended direction; inactive = score below 0.9.

test: TOX21_p53_BLA_p3_viability: Viability Assessment in the Tox21 HCT-116 p53 Agonism Beta-lactamase Assay, Phase 3 (AID 2283593);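 note: cells exposed to compound for 16 h before reading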
Excerpt: TOX21_p53_BLA_p3 is a cell-based, single-readout assay that uses HCT116, a human intestinal cell line, […] in a 1536-well plate.TOX21_p53_BLA_p3_viability is an assay readout measuring cellular ATP content and detected with CellTiter-Glo Luciferase-coupled ATP quantitation.TOX21_p53_BLA_p3_viability used a type of viability reporter where loss-of-signal activity can be used to understand changes in the cell viability. Furthermore, this assay endpoint can be referred to as a secondary readout, because this assay has produced multiple assay endpoints where this one serves a viability function. To generalize the intended target to other relatable targets, this assay endpoint is annotated to the cell cycle intended target family, where the subfamily is cytotoxicity.
Thawing Method: Place 14 mL of pre-warmed thaw medium into a 15 mL of conical tub. Remove the vial of cells to be thawed from liquid nitrogen and thaw rapidly by placing at 37C in a water bath with gentle agitation for 1-2 minutes. Decontaminate the vial by wiping with 70% ethanol before opening in a biological safety cabinet. Transfer the vial contents drop-wise into 14 mL of thaw medium in a sterile 15-mL conical tub. Centrifuge cells at 900 rpm for 4 minutes and resuspend in thaw medium. Transfer contents to the T75 tissue culture flask containing Thaw Medium and place flask in a humidified 37C/5% CO2 incubator. Switch to growth medium at first passage.Propagation Method: Aspirate medium, rinse once in DPBS, add 0.25% Trypsin/EDTA and swirl to coat the cell evenly. Add an equal volume of Growth Medium to inactivate Trypsin after 2-3 minutes incubation at 37C. Centrifuge cells at 900 rpm for 4 minutes and resuspend in growth medium. Cell should be passage or fed at least twice a week.Assay Protocol: Harvest cells from culture in growth medium and resuspend in assay medium. 2.2 Dispense 4000 cells/5 uL/well into 1536-well black/clear bottom plates using a Multidrop dispenser. After the cells were incubated at 37C for 5 hours, 23 nL of compounds dissolved in DMSO were transferred to the assay plate by a PinTool resulting in a 217-fold dilution. Incubate the plates for 16 hours at 37C, 5% CO2. Add 1 uL of 6X LiveBLAzer FRET B/G (CCF4-AM) Substrate Mixture to each well using a BioRAPTR dispenser and incubate the plates at room temperature for 2 hours. Measure fluorescence intensity at 460 and 530 nm emission and 405 nm excitation by an Envision detector. Data is expressed as the ratio of 460nm/530nm emissions. Add 4 uL of Cell-titer Glo to each well using BioRAPTR and incubate the plates at room temperature for […]. For cell viability readout that measures cytotoxicity, 4 ul/well of CellTiter-Glo reagent was added into the assay plates using a Flying Reagent Dispenser. After 30 min incubation at room temperature, the luminescence intensity in the plates was measured using a ViewLux plate reader.

Compound | outcome | AC50
CCC(=O)C=CC1C(C)=CCCC1(C)C (stereo not given) | inactive | 
Sc1nc2ccccc2s1 |  | 0.000124 µM (active)
CC1(O)CSC(C)(O)CS1 (stereo not given) | inactive | 
OCCOCC#CCOCCO | inactive | 
CC(CO)(CO)CO | inactive | 
O=C1C(=Cc2cccs2)CCCC1=Cc1cccs1 | inactive | 
COc1cc(C(=O)NS(=O)(=O)c2ccccc2C)ccc1Cc1cn(C)c2ccc(NC(=O)OC3CCCC3)cc12 |  | 7.45 µM (active)
Cc1c(C)n(CCN(C)C)c2ccc(C(=O)OCCN(C)C)cc12 | inactive | 
Nc1ccc(N)c2ccccc12 |  | 3.49 µM (active)
CC(=O)Oc1ccc2c(c1)CC[C@@H]1[C@@H]2CC[C@]2(C)[C@@H](O)CC[C@@H]12 | inactive | 
Nc1c2ccccc2nc2ccccc12 | inactive | 
CCCCCCCCCCC(=O)O | inactive | 
CO[C@H]1C[C@@H]2CC[C@@H](C)[C@@](O)(O2)C(=O)C(=O)N2CCCC[C@H]2C(=O)O[C@H]([C@H](C)C[C@@H]2CC[C@@H](OCCO)[C@H](OC)C2)CC(=O)[C@H](C)/C=C(\C)[C@@H](O)[C@@H](OC)C(=O)[C@H](C)C[C@H](C)\C=C/C=C/C=C/1C |  | 27.4 µM (active)
O=S(c1cc(Cl)cc(Cl)c1O)c1cc(Cl)cc(Cl)c1O | inactive | 
CC=CC(=O)CCCC | inactive | 
CCC[C@@]1(CCc2ccccc2)CC(O)=C([C@H](CC)c2cccc(NS(=O)(=O)c3ccc(C(F)(F)F)cn3)c2)C(=O)O1 | inactive | 
CC1(C)C2CC[C@]3(C)[C@H](C(=O)C=C4[C@@H]5C[C@@](C)(C(=O)O)CC[C@]5(C)CC[C@]43C)[C@@]2(C)CC[C@@H]1O[C@H]1O[C@H](C(=O)O)[C@@H](O)[C@H](O)[C@H]1O[C@@H]1O[C@H](C(=O)O)[C@@H](O)[C@H](O)[C@H]1O (stereo not given in full) | inactive | 
CC(C)C(O)(c1ccc(OC(F)(F)F)cc1)c1cncnc1 (stereo not given) | inactive | 
CC(=O)N(CC(O)CO)c1c(I)c(C(=O)NCC(O)CO)c(I)c(C(=O)NCC(O)CO)c1I (stereo not given) | inactive | 

Compound | outcome | AC50
CCCCC(CC)COCCCN (stereo not given) | inactive | 
COc1cc(NS(C)(=O)=O)ccc1Nc1c2ccccc2nc2ccccc12 |  | 15.1 µM (active)
CCOc1ccccc1C(N)=O | inactive | 
c1ccc(CNc2ncnc3nc[nH]c23)cc1 | inactive | 
CCCn1cnc2c1c(=O)n(CCCCC(C)=O)c(=O)n2C | inactive | 
Cc1ccc2c(ccc3ccccc32)c1 | inactive | 
CCCCCC[C@@H](O)C/C=C\CCCCCCCC(=O)O | inactive | 30.5 µM (active)
CCN(CC)CCCC(C)Nc1c2ccc(Cl)cc2nc2ccc(OC)cc12 (stereo not given) | inactive | 
O=C(O)[C@H](O)[C@@H](O)[C@H](O[C@@H]1O[C@H](CO)[C@H](O)[C@H](O)[C@H]1O)[C@H](O)CO | inactive | 
CC1(C)[C@@H](O)CC[C@]2(C)[C@H]3C(=O)C=C4[C@@H]5C[C@@](C)(C(=O)O)CC[C@]5(C)CC[C@@]4(C)[C@]3(C)CC[C@@H]12 | inactive | 61.4 µM (active) and 22.5 µM (active)
CC(CNC1CCCCC1)OC(=O)c1ccccc1 (stereo not given) | inactive | 
CC(C)(O)CCCC1=CCC(C=O)CC1 (stereo not given) | inactive | 
Cc1ccccc1OCC(O)CO (stereo not given) | inactive | 
CCCCCCCCCCCCCCCCCCOCCO | inactive | 
O=C1Cc2cc(CCN3CCN(c4nsc5ccccc45)CC3)c(Cl)cc2N1 | inactive | 
CC(C)OC(=O)c1cc2c(OCC(O)CNC(C)(C)C)cccc2[nH]1 (stereo not given) | inactive | 
CCOC(=O)NNc1ccc(N(CC)CC(C)O)nn1 (stereo not given) | inactive | 
Cc1cc(CC(=O)O)n(C)c1C(=O)c1ccc(Cl)cc1 | inactive | 
c1ccc(CC2=NCCN2)cc1 | inactive | 
